Reference: PubChem BioAssay AID1159580 (chemical genetic matrix, 2015)
Values joined by “and” are separate entries in the source; they are usually repeats but may differ in a detail not shown here. Identical values can stand only once. The whole screen tested about 5,500 compounds, of which about 2,000 (36%) were called active. Another 18% or so got no clear call; they are omitted. Cut-off read from the data, not from the text of the source: active = normalized growth mostly below about 0.91 (no sharp cut-off); inconclusive = no clear call, values can overlap the other calls; inactive = mostly above about 0.92. Some of the results follow.

Test: chemical genetic growth profiling, strain panel (AID 1159580);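 note: tested at 20 µM; growth read once vehicle control cultures reached saturation at 30 °C; 1 = growth at the plate median or of vehicle wells; lower values mean less growth of the strain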
Conditions: S. cerevisiae deletion strains, growth OD

Measured: normalized growth

CC(=O)O[C@H]1C[C@@]2(C)[C@@H](C[C@@H](O)C3[C@]2(C)CC[C@H]2[C@H](C)[C@H](O)CC[C@]32C)/C1=C(/CCC=C(C)C)C(=O)O (stereo partly drawn)
inactive: locus YAL013W, strain DEP1, hits give low values 1.02 | locus YAL021C, strain ccr4, hits give low values 1.02 | locus YAL026C, strain drs2, hits give low values 1.01 | locus YAL030W, strain snc1, hits give low values 1.03 | locus YBL061C, strain skt5, hits give low values 1.04 | locus YBR009C, strain hhf1, hits give low values 1.02 | locus YBR021W, strain FUR4, hits give low values 1.04 | locus YBR023C, strain chs3, hits give low values 1.04 | locus YBR171W, strain sec66, hits give low values 1.01 | locus YBR229C, strain ROT2, hits give low values 1.01 | locus YBR231C, strain swc5, hits give low values 0.988 | locus YBR279W, strain paf1, hits give low values 1.03 | locus YCL011C, strain gbp2, hits give low values 1.01 | locus YCL016C, strain dcc1, hits give low values 1.05 | locus YCL029C, strain bik1, hits give low values 1.03 | locus YCL061C, strain MRC1, hits give low values 1.02 | locus YCL069W, strain vba3, hits give low values 1.01 | locus YCR088W, strain abp1, hits give low values 1.01 | locus YDL005C, strain med2, hits give low values 1.04 | locus YDL035C, strain GPR1, hits give low values 0.989 | locus YDL040C, strain nat1, hits give low values 1.02 | locus YDL074C, strain BRE1, hits give low values 1.03 | locus YDL101C, strain DUN1, hits give low values 1.01 | locus YDL134C, strain PPH21, hits give low values 1 | locus YDL185W, strain tfp1, hits give low values 1.01 | locus YDL192W, strain arf1, hits give low values 1.03 | locus YDR001C, strain nth1, hits give low values 1 | locus YDR069C, strain doa4, hits give low values 1.03 | locus YDR101C, strain arx1, hits give low values 1.02 | locus YDR137W, strain rgp1, hits give low values 1 | locus YDR150W, strain NUM1, hits give low values 1.02 | locus YDR159W, strain sac3, hits give low values 0.989 | locus YDR162C, strain NBP2, hits give low values 1 | locus YDR195W, strain ref2 1.03 | locus YDR297W, strain sur2, hits give low values 1.02 | locus YDR318W, strain mcm21, hits give low values 1.03 | locus YDR334W, strain swr1, hits give low values 1.02 | locus YDR335W, strain msn5, hits give low values 1.04 | locus YDR388W, hits give low values 1.04 | locus YDR392W, strain spt3, hits give low values 0.998 | locus YDR502C, strain sam2, hits give low values 1.04 | locus YEL003W, strain gim4, hits give low values 0.998 | locus YEL037C, strain rad23, hits give low values 1 | locus YEL061C, strain CIN8 (second series), hits give low values 1.01 | locus YEL061C, strain CIN8, hits give low values 1.01 | locus YER015W, strain faa2, hits give low values 1.03 | locus YER016W, strain bim1, hits give low values 1.01 | locus YER110C, hits give low values 1.02 | locus YER111C, strain swi4, hits give low values 1.03 | locus YER155C, strain BEM2 (second series), hits give low values 1.01 | locus YER155C, strain BEM2, hits give low values 1.01 | locus YER167W, strain BCK2, hits give low values 1.02 | locus YFR010W, strain ubp6, hits give low values 1.02 | locus YGL078C, strain dbp3, hits give low values 1.04 | locus YGL086W, strain mad1, hits give low values 1.01 | locus YGL167C, strain pmr1, hits give low values 1.02 | locus YGL173C, strain kem1, hits give low values 1.01 | locus YGL227W, strain vid30, hits give low values 1.01 | locus YGL240W, strain doc1, hits give low values 1.01 | locus YGL248W, strain PDE1, hits give low values 1.01 | locus YGL253W, strain hxk2, hits give low values 1.01 | locus YGR078C, strain PAC10, hits give low values 1.02 | locus YGR135W, strain pre9, hits give low values 1.06 | locus YGR229C, strain SMI1, hits give low values 1.02 | locus YGR252W, strain gcn5, hits give low values 1.02 | locus YHR013C, strain ard1, hits give low values 1.08 | locus YHR027C, strain rpn1, hits give low values 1.03 | locus YHR030C, strain SLT2, hits give low values 1.02 and 0.951 | locus YHR079C, strain IRE1 (second series), hits give low values 1.01 | locus YHR079C, strain IRE1, hits give low values 0.959 | locus YHR094C, strain hxt1, hits give low values 1.03 | locus YHR129C, strain ARP1, hits give low values 1.01 | locus YHR142W, strain chs7, hits give low values 1.04 | locus YHR200W, strain rpn10, hits give low values 1.05 | locus YIL066C, strain RNR3, hits give low values 1.01 | locus YIL073C, strain SPO22, hits give low values 1.03 | locus YIL125W, strain kgd1, hits give low values 1.03 | locus YIR030C, strain dcg1, hits give low values 1.04 | locus YJL092W, strain hpr5, hits give low values 1.01 | locus YJL095W, strain BCK1 (second series), hits give low values 1.03 | locus YJL095W, strain BCK1, hits give low values 1.03 and 0.977 | locus YJL115W, strain asf1, hits give low values 1.03 | locus YJL129C, strain trk1, hits give low values 1.03 | locus YJL134W, strain LCB3, hits give low values 1.01 | locus YJL154C, strain vps35, hits give low values 0.993 | locus YJL164C, strain tpk1, hits give low values 1.06 | locus YJL166W, strain qcr8, hits give low values 1.08 | locus YJL168C, strain set2, hits give low values 1.02
